Screen size: about 48,000 compounds; about 13,000 (27%) showed an effect of 50% or more. The list shows a part of the results.

The subject of this test is Wolbachia pipientis. As to the kind of experiment: Anti-Wolbachia Cell-Based Screen. Format: functional. The arrangement: scale not given: in the data most compounds retested in dose-response had high values. The conditions noted are these: 5 µM.
For `CCC(=O)NCc1cc(C2CC2)n(C2CCCC2)n1`, the “Percent Effect” value is -1.631%.

On to `COc1ncccc1C(=O)N1CCCC1c1nc(-c2ccccc2)no1` (configuration not stated), for which the “Percent Effect” value was determined as -0.6104%.

For the molecule `CN(C)Cc1nnc(C2CCN(C(=O)CCc3cccs3)CC2)n1C`, the “Percent Effect” value is on record as -18.7%.

Take `COCC(=O)N[C@H]1C[C@H]2C(=O)NC[C@@H](CCC(=O)NC3CC3)N2C1`: the “Percent Effect” value is -1.651%.

In the case of `O=C(NCCOCCO)c1cccnc1Oc1ccc(Cl)cc1`, the “Percent Effect” value is recorded as 144.4%.

Turning to `O=C(NC1CC(F)(F)C1)[C@]12COC[C@H]1CN(Cc1ccsc1)C2`, the “Percent Effect” value was -6.897%.

On to `CC1=N[C@@]2(CC[C@@H]3CN(C(=O)NC(C)C)C[C@@H]32)C(=O)N1CC1CC1`, for which the “Percent Effect” value is recorded as 1.3%.

Consider `COCCS(=O)(=O)N(Cc1ccsc1)c1ccccc1`, for which the “Percent Effect” value was -9.25%.

Consider `Cc1cc(C)n(CCNC(=O)c2ncc[nH]2)c(=O)n1`, for which the “Percent Effect” value was determined as -0.5408%.

On to `Cc1nc(CN(C)c2nc3c(cnn3C(C)(C)C)c(=O)[nH]2)cs1`, for which the “Percent Effect” value worked out at 2.09%.

On to `O=C(CCn1cncn1)NCC1CCS(=O)(=O)C1` (configuration not stated), for which the “Percent Effect” value turned out to be 0.07359%.

For the molecule `CCC(CC)NC(=O)c1ncn2c1CN(CC)S(=O)(=O)c1ccccc1-2.O=C(O)C(F)(F)F`, the “Percent Effect” value was determined as 4.599%.

As to `O=C(CNC1CCc2ncnn2C1)N(C1=CCCCC1)C1CC1` (configuration not stated), the “Percent Effect” value is -15.4%.

`Cc1cc(C)cc(NC(=O)Cc2c(C)nc3c(c2C)c(=O)[nH]n3C)c1`: the “Percent Effect” value is given as 3.943%.

`COCC1CN(c2ccc(C)nn2)Cc2cnn(CC3CCOCC3)c21.O=C(O)C(F)(F)F.O=C(O)C(F)(F)F` (configuration not stated): the “Percent Effect” value amounted to 113.1%.

Turning to `Cn1ccc2c(C(=O)N3CCC(C(N)=O)CC3)cccc21`, the “Percent Effect” value is listed as 2.253%.

For the molecule `Cc1cnn(CC2CCCN2c2ccc(C#N)cn2)c1` (configuration not stated), the “Percent Effect” value is given as 16.4%.

For the molecule `CC(C)Cc1cc(C(=O)N2CCC(C(=O)N3CCOCC3)CC2)on1`, the “Percent Effect” value was -1.733%.

Turning to `CCOC(=O)[C@H]1[C@@H](O)C(=O)N(C)C12CCN(C(=O)CC(C)C)CC2`, the “Percent Effect” value was determined as 122.2%.

In the case of `CNC(=O)[C@@H](C1CCCCC1)N1CCC[C@H]1C(=O)NC1CC1`, the “Percent Effect” value was 10.77%.

Consider `COc1cc(-c2cnnc(NCCSC)n2)cc(OC)c1OC`, for which the “Percent Effect” value amounted to -5.891%.

As for `CN(C)c1nc(N)nc(CN2CCCC2c2ccsc2)n1` (configuration not stated), the “Percent Effect” value was determined as 99.77%.

In the case of `CC1=C(CCN2CC[C@@H](N3CCC(O)CC3)[C@H](O)C2)C(C)(C)CCC1`, the “Percent Effect” value is -3.551%.

Turning to `Cc1ccccc1C(C)(C)CNC(=O)CCSc1nnnn1C`, the “Percent Effect” value is recorded as -6.777%.

Consider `Cc1cc(C(=O)N2CCC3(CC2)CC(c2cccnc2)C(=O)N3C)no1.O=C(O)C(F)(F)F` (configuration not stated), for which the “Percent Effect” value is 1.086%.

For `Cc1nnc(CN(Cc2ccc3c(c2)OCO3)C2CCCCC2)o1`, the “Percent Effect” value is recorded as 129.8%.

In the case of `COc1cccc(S(=O)(=O)CCN2CCC3(CC2)OCCO3)c1`, the “Percent Effect” value worked out at -7.046%.

`CC1c2ncc(CNC(=O)C3CC3)n2CCN1Cc1ccncc1.O=C(O)C(F)(F)F.O=C(O)C(F)(F)F` (configuration not stated): the “Percent Effect” value worked out at 104.7%.

In the case of `Cc1cc(NC(=O)C(C)N2CCN(c3nccs3)CC2)on1` (configuration not stated), the “Percent Effect” value is recorded as -1.934%.

Take `COCCN(CCOC)Cc1nc2c(cnn2C)c(=O)[nH]1`: the “Percent Effect” value stood at 107.8%.

On to `Cc1cc(CN(C)C(=O)c2cccc(CCC(C)(C)O)c2)no1`, for which the “Percent Effect” value is recorded as 3.557%.

For the molecule `COCCN1CC(c2nc(CC3CCN(C)CC3)no2)CCC1=O` (configuration not stated), the “Percent Effect” value was -7.698%.

For the molecule `Cc1noc(C)c1CN1CCc2ncnc(-c3ccccc3)c2CC1.O=C(O)C(F)(F)F`, the “Percent Effect” value was determined as 91.91%.

Consider `Cc1nc(CCCNC(=O)c2c(F)cc(F)cc2F)n[nH]1`, for which the “Percent Effect” value is 108.5%.

Turning to `CCOCCC(=O)N1Cc2cnc(-c3ccccc3)nc2C1`, the “Percent Effect” value was -9.321%.

As for `CN(C)CCOC1CC2(CCN(c3cnccn3)CC2)c2ccccc21.O=C(O)C(F)(F)F` (configuration not stated), the “Percent Effect” value is given as -0.2574%.

On to `O=C(CCc1cc2n(n1)CCCN(C(=O)[C@H]1CCCO1)C2)NC1CC1`, for which the “Percent Effect” value worked out at 170.3%.

`CC(C)NC(=O)Cn1cc(-c2ccccc2)cn1`: the “Percent Effect” value is 1.398%.

Consider `O=C(O)c1ccnc(-c2ccnc(COc3ccccc3Cl)n2)c1`, for which the “Percent Effect” value is listed as -33.61%.

Regarding `Cc1ccc(CN2CCC3(CC2)C(=O)N(CC(C)C)CCN3C)s1.O=C(O)C(F)(F)F.O=C(O)C(F)(F)F`, the “Percent Effect” value turned out to be 102.6%.

For `CN1CCc2c1nc1c(c2N)CCC1`, the “Percent Effect” value is 94.13%.

Turning to `CCS(=O)(=O)N1C[C@@H]2CN(Cc3cnn(C)c3)CCO[C@@H]2C1.O=C(O)C(F)(F)F`, the “Percent Effect” value is given as 4.441%.

Regarding `CCOCC1CN(C(=O)COc2ccccc2C)Cc2ncn(C)c21.O=C(O)C(F)(F)F` (configuration not stated), the “Percent Effect” value was -10.67%.

Turning to `O=C(C1CCCO1)N1CCCn2c(nnc2Cn2ccnc2)C1.O=C(O)C(F)(F)F` (configuration not stated), the “Percent Effect” value came out at -15.24%.

Regarding `COCC(NC(=O)NCc1sc(C)nc1C)c1ccco1` (configuration not stated), the “Percent Effect” value is listed as -12.64%.

Regarding `CC(C)c1nn(C)c(Cl)c1CNC1CCOc2ccccc21.Cl` (configuration not stated), the “Percent Effect” value is reported as -8.066%.

In the case of `Cn1ccnc1SCCNc1nccc(C(F)(F)F)n1`, the “Percent Effect” value was determined as -12.11%.

On to `Cc1nsc(NC2CC(=O)N(C(C)(C)C)C2)n1` (configuration not stated), for which the “Percent Effect” value is -3.11%.

For the molecule `CC(=O)N1[C@H](CN(C)C)C[C@@H]2CN(C(=O)Cc3cccs3)CC[C@@H]21.O=C(O)C(F)(F)F`, the “Percent Effect” value is listed as 96.5%.

As for `CC(C)CCN1C[C@H]2C[C@H](C(=O)NCC(C)C)[C@@H](C1)O2.O=C(O)C(F)(F)F`, the “Percent Effect” value was found to be 100.1%.

With `Cn1c(CO)cnc1SC(C(=O)NC1CC1)c1ccccc1` (configuration not stated), the “Percent Effect” value is -13.82%.

Turning to `O=C(CCn1ccccc1=O)Nc1ccc(F)c(Cl)c1`, the “Percent Effect” value was determined as 4.502%.

The values above are taken from ChEMBL document CHEMBL3988442, “University of Dundee, Small-Polar-MMV Screening Library” (2021).
